# Data from PubChem BioAssay.
# The source made the active and inactive calls. Unless noted, the rule behind the calls is not given here.
# Legend:
# [1] = compounds binding Alexa647 anti-His antibody – biochemical, small-molecule microarray, 635 nm fluorescence, artefact control for SMM control protein annotation, primary screen (AID 1128); settings: higher = more signal;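 note: score merges feature fluorescence with signal-to-noise for each printed compound spot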
# [2] = system: Human papillomavirus type 1a E7 protein (residues 1-88); experiment: HPV1a E7 small-molecule binders, primary screen, biochemical, small-molecule microarray, residues 1-88, 635 nm (AID 1129); settings: small-molecule microarray binding, fluorescence 635 nm; higher = more signal
# [3] = target: Focal adhesion kinase 1 (Homo sapiens) (UniProt Q05397); experiment: PTK2 protein binding on printed compound slides – biochemical, small-molecule microarray, 635/667 nm fluorescence, BSA, DTT, primary screen (AID 1130); settings: 635 nm fluorescence, higher = more signal;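 note: composite of spot emission at 667 nm and signal to noise over triplicate slides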
# Focal adhesion kinase 1 (Homo sapiens), sequence (Q05397 whole entry, looked up): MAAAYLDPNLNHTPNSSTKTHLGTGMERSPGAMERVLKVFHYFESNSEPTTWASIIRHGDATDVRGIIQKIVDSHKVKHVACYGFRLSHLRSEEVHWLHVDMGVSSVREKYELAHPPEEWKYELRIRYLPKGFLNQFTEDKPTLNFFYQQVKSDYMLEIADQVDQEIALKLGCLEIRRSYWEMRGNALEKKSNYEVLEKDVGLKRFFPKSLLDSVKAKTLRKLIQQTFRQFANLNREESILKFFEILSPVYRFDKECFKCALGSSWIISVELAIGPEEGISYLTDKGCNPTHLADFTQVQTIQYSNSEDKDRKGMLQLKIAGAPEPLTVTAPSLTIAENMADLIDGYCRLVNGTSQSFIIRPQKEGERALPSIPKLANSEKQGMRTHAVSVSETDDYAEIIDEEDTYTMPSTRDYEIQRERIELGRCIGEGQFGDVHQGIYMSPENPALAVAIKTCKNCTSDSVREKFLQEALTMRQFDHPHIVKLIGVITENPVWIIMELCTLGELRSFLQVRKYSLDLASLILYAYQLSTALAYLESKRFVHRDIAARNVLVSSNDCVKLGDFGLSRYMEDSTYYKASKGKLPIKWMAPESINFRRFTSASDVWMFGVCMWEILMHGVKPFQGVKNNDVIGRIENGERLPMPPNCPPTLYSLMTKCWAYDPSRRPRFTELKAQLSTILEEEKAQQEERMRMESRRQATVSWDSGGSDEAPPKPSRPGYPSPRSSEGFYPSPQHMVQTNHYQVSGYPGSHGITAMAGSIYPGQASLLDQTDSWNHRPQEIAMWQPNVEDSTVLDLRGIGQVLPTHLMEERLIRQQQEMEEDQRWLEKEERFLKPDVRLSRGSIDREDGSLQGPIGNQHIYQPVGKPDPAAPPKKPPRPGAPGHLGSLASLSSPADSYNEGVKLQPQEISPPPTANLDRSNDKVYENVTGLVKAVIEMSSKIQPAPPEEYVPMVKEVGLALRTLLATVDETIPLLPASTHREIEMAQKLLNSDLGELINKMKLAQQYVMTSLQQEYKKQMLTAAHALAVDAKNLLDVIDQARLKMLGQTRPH
# [4] = system: Fibrinogen (Alexa647-labelled); experiment: Alexa647-fibrinogen binding to printed small molecules – biochemical, small-molecule microarray, 635/667 nm fluorescence, artefact control for SMM control-protein annotation, profiling panel (AID 1131); settings: fibrinogen-A647 binding fluorescence, higher = more signal;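 note: z-score merges 667 nm fluorescence with per-spot signal-to-noise over triplicate slides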
# [5] = target: Follistatin (Homo sapiens) (UniProt P19883); experiment: FST protein binding to printed compounds – biochemical, small-molecule microarray, 635/667 nm fluorescence, primary screen (AID 1132); settings: 635 nm fluorescence, higher = more signal
# Follistatin (Homo sapiens), sequence (P19883 whole entry, looked up): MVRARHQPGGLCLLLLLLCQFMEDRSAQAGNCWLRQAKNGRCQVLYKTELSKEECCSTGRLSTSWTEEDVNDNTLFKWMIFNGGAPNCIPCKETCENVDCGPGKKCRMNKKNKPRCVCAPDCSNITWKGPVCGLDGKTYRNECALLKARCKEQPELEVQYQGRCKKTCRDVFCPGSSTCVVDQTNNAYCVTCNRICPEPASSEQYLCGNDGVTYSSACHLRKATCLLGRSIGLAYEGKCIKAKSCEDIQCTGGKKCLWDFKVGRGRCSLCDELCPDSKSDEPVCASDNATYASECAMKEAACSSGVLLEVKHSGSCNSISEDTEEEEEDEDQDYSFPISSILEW
# [6] = target: Fibroblast growth factor 2 (Homo sapiens) (UniProt P09038); experiment: basic fibroblast growth factor binding to printed compounds – biochemical, small-molecule microarray, 635/667 nm fluorescence, primary screen (AID 1133); settings: FGF2, fluorescence 635/667, higher = more signal
# Fibroblast growth factor 2 (Homo sapiens), sequence (P09038 whole entry, looked up): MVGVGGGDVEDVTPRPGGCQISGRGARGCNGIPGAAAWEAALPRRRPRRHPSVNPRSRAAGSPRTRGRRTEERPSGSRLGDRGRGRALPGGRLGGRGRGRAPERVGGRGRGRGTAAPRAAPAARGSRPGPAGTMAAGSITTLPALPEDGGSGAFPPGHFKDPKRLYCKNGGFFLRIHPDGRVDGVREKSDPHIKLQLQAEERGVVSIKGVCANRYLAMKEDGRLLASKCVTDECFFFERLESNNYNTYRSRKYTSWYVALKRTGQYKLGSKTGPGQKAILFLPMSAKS
# [7] = JC-1 mitochondrial potential readout, lung cancer cells – cell-based, A549, JC-1 fluorescence, basal, 24 h, 100 nL, profiling panel (AID 1138); settings: higher = more signal;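 note: A549 lung adenocarcinoma cells under basal conditions with no added stimulus; test concentration not given here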
# Lefty1 = Lefty1 protein binding to printed compounds – biochemical, small-molecule microarray, 635/667 nm fluorescence, primary screen (AID 1139); settings: fluorescence 635/667, higher = more signal
# [8] = system: wheat germ agglutinin (Triticum aestivum), Alexa647-labelled; experiment: Alexa647-WGA lectin binding to printed small molecules – biochemical, small-molecule microarray, 635/667 nm fluorescence, artefact control for SMM control-protein annotation, profiling panel (AID 1140); settings: WGA-A647 binding, 635 nm fluorescence, higher = more signal;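 note: score merges 667 nm feature emission with signal to noise over triplicate slides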
# [9] = target: Luciferin 4-monooxygenase (Photinus pyralis) (UniProt P08659); experiment: inhibition of purified Photinus pyralis luciferase – biochemical, luminescence, purified enzyme, 2006 set, primary screen (AID 1141); settings: purified firefly luciferase, SteadyGlo luminescence, 30 min; higher = more signal, called active from +8 up or from −8 down;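 note: cell-free assay with purified firefly luciferase at 100 ng per well in PBS; test concentration not given here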
# Luciferin 4-monooxygenase (Photinus pyralis), sequence (P08659 whole entry, looked up): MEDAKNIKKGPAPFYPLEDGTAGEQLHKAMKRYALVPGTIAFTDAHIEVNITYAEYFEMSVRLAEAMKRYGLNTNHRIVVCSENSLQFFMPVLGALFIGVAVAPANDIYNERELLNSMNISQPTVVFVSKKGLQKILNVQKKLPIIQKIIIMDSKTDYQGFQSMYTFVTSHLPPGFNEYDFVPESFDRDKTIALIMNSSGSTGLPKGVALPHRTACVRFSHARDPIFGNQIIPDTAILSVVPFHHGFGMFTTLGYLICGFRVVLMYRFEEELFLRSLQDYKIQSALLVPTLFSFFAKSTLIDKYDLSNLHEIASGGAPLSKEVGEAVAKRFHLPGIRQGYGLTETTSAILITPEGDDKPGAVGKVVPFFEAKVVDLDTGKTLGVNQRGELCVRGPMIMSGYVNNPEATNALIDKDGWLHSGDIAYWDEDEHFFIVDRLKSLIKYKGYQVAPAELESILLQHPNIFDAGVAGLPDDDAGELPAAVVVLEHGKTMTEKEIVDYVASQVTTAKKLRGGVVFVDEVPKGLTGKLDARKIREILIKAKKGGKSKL
# [10] = system: Wnt5a (protein binding on small-molecule microarray); experiment: small molecules binding Wnt5a protein – biophysical, small-molecule microarray, 635/667 nm fluorescence, primary screen (AID 1142); settings: 635 nm fluorescence, higher = more signal;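 note: fluorescence read at 667 nm with signal to noise per printed feature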
# [11] = ATP-based viability of Huh7 replicon cells – cell-based, CellTiter-Glo luminescence, basal, 48 h, cytotoxicity control for HCV replication inhibitor project, primary screen (AID 1143); settings: higher = more signal, called active from +8 up or from −8 down;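 note: Huh7 hepatoma cells carrying a hepatitis C replication reporter with no stimulus; test concentration not given here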
# [12] = Pseudomonas biofilm growth suppression – PAO1 strain, BacTiter-Glo luminescence, LB-PBS, primary screen (AID 1144); settings: P. aeruginosa PAO1 biofilm, 12 h, higher = more signal
# [13] = basal CRE-LacZ reporter activity in PC12 – cell-based, unstimulated, primary screen (AID 1145); settings: no forskolin, luminescence, 4.5 h, higher = more signal, called active from +8 up or from −8 down
# [14] = forskolin-driven CRE-LacZ activity in PC12 – cell-based, CRE-LacZ reporter, forskolin-stimulated, primary screen (AID 1146); settings: luminescence, 4.5 h, higher = more signal, called active from +8 up or from −8 down;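 note: PC12 cells with 6xCRE LacZ reporter stimulated by forskolin 10 µM; beta-galactosidase reporter signal reflecting CREB driven transcription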
# [15] = target: Streptavidin (Streptomyces avidinii) (UniProt P22629); experiment: compounds binding control protein streptavidin – biophysical, small-molecule microarray, 635/667 nm fluorescence, artefact control for SMM compound annotation, primary screen (AID 1147); settings: higher = more signal;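 note: signal reflects streptavidin binding to arrayed compounds as a control protein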
# Streptavidin (Streptomyces avidinii), sequence (P22629 whole entry, looked up): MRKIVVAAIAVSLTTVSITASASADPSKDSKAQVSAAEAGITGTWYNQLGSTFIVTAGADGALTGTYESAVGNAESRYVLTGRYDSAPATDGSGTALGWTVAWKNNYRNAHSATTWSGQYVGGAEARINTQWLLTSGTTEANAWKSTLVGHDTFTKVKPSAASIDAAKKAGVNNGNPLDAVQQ
# [16] = probe aInhba binding on compound microarray – biochemical, small-molecule microarray, 635/667 nm fluorescence, primary screen (AID 1148); settings: higher = more signal;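 note: score merges 667nm spot fluorescence with signal-to-noise for antibody binding to printed compounds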
# Torsin-1A (Homo sapiens) [17] = target: Torsin-1A (Homo sapiens) (UniProt O14656); experiment: TOR1A wild-type binding on microarray – cell lysate, small-molecule microarray, lysate, 635/667 nm, primary screen (AID 1149); settings: COS7 hTOR1A-WT lysate, 635 nm fluorescence, higher = more signal
# Torsin-1A (Homo sapiens), sequence (O14656 whole entry, looked up): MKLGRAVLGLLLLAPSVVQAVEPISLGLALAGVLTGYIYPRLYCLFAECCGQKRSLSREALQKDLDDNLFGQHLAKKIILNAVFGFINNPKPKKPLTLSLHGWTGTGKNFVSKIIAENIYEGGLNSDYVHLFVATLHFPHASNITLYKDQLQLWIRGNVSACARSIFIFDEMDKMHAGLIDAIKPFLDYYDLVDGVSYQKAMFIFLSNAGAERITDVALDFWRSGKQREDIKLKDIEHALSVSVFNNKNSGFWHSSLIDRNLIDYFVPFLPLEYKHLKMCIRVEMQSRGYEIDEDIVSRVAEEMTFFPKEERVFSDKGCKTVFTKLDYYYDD
# Torsin-1A (Homo sapiens) [18] = target: Torsin-1A (Homo sapiens) (UniProt O14656); experiment: torsin A mutant lysate binding on microarrays – cell lysate, small-molecule microarray, COS7 lysate, 635/667 nm fluorescence, primary screen (AID 1150); settings: COS7 hTOR1A mutant lysate, 635 nm fluorescence, higher = more signal;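 note: score pools 667 nm emission and signal to noise measuring lysate protein binding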
# [19] = system: Sonic hedgehog protein (Shh); experiment: Sonic hedgehog microarray binding compounds – biochemical, small-molecule microarray, 635/667 nm fluorescence, primary screen (AID 1151); settings: 635 nm fluorescence, higher = more signal;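 note: Shh protein binding to compounds spotted on small-molecule microarray slides; score combines spot fluorescence intensity with signal-to-noise across triplicate slides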
SMILES,composite z-score [1],composite z-score [2],composite z-score [3],composite z-score [4],composite z-score [5],composite z-score [6],z-score [7],composite z-score (Lefty1),composite z-score [8],z-score [9],composite z-score [10],z-score [11],z-score [12],z-score [13],z-score [14],composite z-score [15],composite z-score [16],composite z-score (Torsin-1A (Homo sapiens) [17]),composite z-score (Torsin-1A (Homo sapiens) [18]),composite z-score [19]
Cc1c(NC(=O)/C(C#N)=C/c2ccc(Cl)cc2)c(=O)n(-c2ccccc2)n1C,0.753,0.8,-0.171,1.03,0.114,0.627,1.28,0.466,0.794,-0.304 (inactive),-0.159,-1.62 (inactive),-1.04 (inactive),-0.374 (inactive),-1.64 (inactive),1.33,-0.0259,0.34,0.407,-0.217
NC(=O)N1C(=O)C2C(C1=O)C1C=C(CCCO)C2C(c2ccc(CN3CCCC3)cc2)N1Cc1cccc(OC(F)(F)F)c1 (stereo not given),0.22,0.429,0.102,0.33,1.05,0.532,1.39,1.38,0.0168,-0.84 (inactive),0.232,-0.596 (inactive),0.963 (inactive),0.494 (inactive),-0.679 (inactive),-0.157,-0.0736,0.094,0.462,1.86
C=CCC(OC(C)=O)[C@@H]1[C@@H](N(Cc2ccc(-c3ccccc3)cc2)C(=O)c2ccc(C)cc2)c2cc(OCCCO)ccc2N1C(=O)c1ccc2ccccc2c1 (stereo not given in full),-0.722,0.117,-0.161,-0.283,0.576,-0.0502,1.68,0.297,0.008,-1.9 (inactive),0.0548,-0.715 (inactive),0.137 (inactive),1.97 (inactive),0.179 (inactive),0.122,0.108,0.222,-0.0531,0.587
CC(C)C[C@@H]1NC(=O)[C@@H]2C[C@H](C(=O)NCCCC[N+](C)(C)C)[C@H](c3ccc(O)cc3)N2C1=O,2.63,0.643,-0.133,0.354,1.42,1.76,-0.694,1.67,0.479,-0.948 (inactive),0.814,-0.394 (inactive),-1.08 (inactive),0.285 (inactive),-0.387 (inactive),0.0306,0.0669,1.47,1.2,2.13
NCCCC[C@@H]1NC(=O)[C@H]2C[C@@H](C(=O)O)[C@@H](c3cccc(OCCO)c3)N2C1=O,3,1.26,0.188,0.577,1.41,1.69,-1.44,1.64,1.44,-1.08 (inactive),0.424,0.0458 (inactive),-0.0686 (inactive),-0.943 (inactive),0.963 (inactive),1.99,0.15,1.18,1.7,1.85
CN(C)CCCC[C@@H]1NC(=O)[C@H]2C[C@@H](C(=O)O)[C@@H](c3cccc(OCCO)c3)N2C1=O,3.17,-0.209,0.239,0.564,1.4,0.977,1.29,1.45,0.734,-1.9 (inactive),0.205,-0.0686 (inactive),-0.43 (inactive),0.0124 (inactive),0.0684 (inactive),-0.414,0.216,0.717,1.1,1.84
C=CC[C@]1(C(=O)NCCCOC)N=C(c2ccc(OCCCO)cc2)O[C@H]1c1ccccc1,1.19,1.21,0.0442,-0.922,1.29,-0.9,0.266,-0.689,0.566,0.436 (inactive),0.274,-2.26 (inactive),-0.747 (inactive),0.857 (inactive),0.15 (inactive),-0.0374,-0.0986,0.872,1.37,-1.62
COc1ccc(CCNC(=O)[C@@]2(Sc3ccc(C)cc3)CC(=O)N(C(C)C)[C@@H]2c2ccc(CO)cc2)cc1,0.8,-0.594,-0.13,-1.3,-0.616,-1.26,0.339,-0.919,-0.29,-0.424 (inactive),-1.02,-0.583 (inactive),0.305 (inactive),1.56 (inactive),-0.519 (inactive),-0.621,-0.137,0.939,0.122,-1.6
Cc1ccc(F)cc1S(=O)(=O)N[C@@H]1CCN(Cc2ccc3[nH]ccc3c2)C1,0.426,0.479,-0.105,-0.0254,1.06,0.561,0.316,0.543,0.0689,0.175 (inactive),-0.159,-2.99 (inactive),1.17 (inactive),-0.147 (inactive),0.49 (inactive),0.874,-0.0403,0.247,0.608,0.711
[N-]=[N+]=Nc1ccccc1[C@@H]1OC(c2ccc(OCCCO)cc2)=N[C@]1(Cc1ccccc1)C(N)=O,1.91,0.445,0.474,0.899,0.207,-0.425,1.86,-0.188,0.619,-8.14 (active),-0.0757,-2 (inactive),-0.0461 (inactive),0.195 (inactive),-1.49 (inactive),0.533,0.451,0.245,0.305,-0.0762
